Data: PubChem BioAssay (NCI)
About 83,000 compounds went through this panel and 20% of them were active in at least one assay; those are over-represented in the sample as a whole.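 Negative percent growth values reflect cell death: -40 means 40% of the cells present at the start died, and -100 means all died.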 Values without a mark were called inactive. Activity calls are given as the source filed them. The calls were made as follows: active = growth percent below 10; inactive = the rest.

The compounds below were run on HL-60(TB) leukemia (assay: NCI-60 one-dose screen, 48 h (100 = growth as untreated, 0 = no growth, -100 = all killed)). Conditions: 10 µM unless noted.
In the case of CCCCCCCCn1ccc2cc(NC(=O)CN3CCN(c4nc(C)cc(N5CCCCC5)n4)CC3)ccc21, the growth is reported as 71%.
In the case of CCOC(=O)N1CCC(N=C2CSc3nnc(-c4cc(C(F)(F)F)cc(C(F)(F)F)c4)n3N2)CC1, the growth is reported as -40.7% (active).
O=C(C(=O)c1ccc2c(c1)OCO2)c1ccc2c(c1)OCO2 gave a growth of 62.3%.
OCCCc1n(Cc2ccc3ccccc3c2)c2ccccc2[n+]1Cc1ccc2ccccc2c1 was tested, and the growth was -43.5% (active).
CC1=CC(=O)OC1C/C=C(\C)CCC1[C@@]2(C)CCC[C@@](C)(C(=O)O)C2CC[C@@]1(C)O (stereo not given in full) showed a growth of 95.8%.
Compound COc1ccc(N2CCC(=S)NC2=S)cc1 has a growth of 99%.
For COc1cc(C=Nc2oc(-c3ccccc3)c(-c3ccccc3)c2C#N)cc(CN2CCCCC2)c1O, the growth was 92.5%.
CC(=O)/C(N=Nc1ccc(S(=O)(=O)c2ccc(N=N/C(C(C)=O)=C(/C)O)cc2)cc1)=C(\C)O was tested, and the growth was 88.5%.
O=C(NC1CC1)c1cc2n(n1)CC(c1ccccc1)N2 (stereo not given) was tested, and the growth was 107%.
Work on CCCCCCCCCCCCCCn1c2ccccc2c2c3c(c4c5cc(OC)ccc5oc4c21)C(=O)NC3=O yielded a growth of 115%.
Compound OC1CSSC1Cn1cnc2c(Nc3ccc(F)c(Cl)c3)ncnc21 (stereo not given) has a growth of 45.8%.
For CNc1cccc2c1C(=O)c1cccc(N)c1C2=O, the growth was 34.4%.
With O=C(O)c1ccc(Cl)cc1Nc1ccc(F)cc1 the growth was 90.2%.
Compound CCOC(=O)c1c2c(c(C)n1C)-c1nn(Cc3ccc(OC)cc3)cc1CC2 has a growth of 73.1%.
With CCC#CC[C@H](O)C/C=C1/C(=O)C=C[C@@H]1C/C=C\CCCC(=O)OC the growth was 2.22% (active).
In the case of O=C1C(Nc2ccccn2)=C(I)C(=O)c2ncccc21, the growth is reported as -55.5% (active).
For O=P(O)(c1ccccc1)c1ccccc1I, the growth was 117%.
For COc1cc(C)c2c(=O)c3c(oc2c1)C(=O)c1c(O)c(OC)cc(O)c1C3=O, the growth was -45.4% (active).
OC(COc1cccc2ccccc12)CN1CCN(c2ccccc2)CC1 (stereo not given) showed a growth of 90.9%.
Cc1cccc(N2CCN(CC(O)COc3ccc(Cl)cc3)CC2)c1 (stereo not given) was tested, and the growth was 123%.
With CCN1C(=O)N(CC)C2C1NN=c1s/c(=C\c3ccco3)c(=O)n12 (stereo not given) the growth was -20.3% (active).
Nc1ccc2ccc(NS(=O)(=O)N3CCCCC3)cc2c1 was tested, and the growth was 2.41% (active).
In the case of Cc1nc2cc(Nc3nc(Nc4ccc(F)cc4)nc(-c4ccc(Cl)cc4)n3)ccc2n1Cc1ccccc1, the growth is reported as -29.6% (active).
CCCCCCn1c(=N)n(CC(O)COc2cccc(C)c2)c2ccccc21 (stereo not given) was tested, and the growth was -48% (active).
With Cc1oc2nc[nH]c(=O)c2c1C(=O)/C=C/c1ccc(Br)cc1 the growth was -4.98% (active).
With Cc1ccc(S(=O)(=O)OC2COCOC2C(OS(=O)(=O)c2ccc(C)cc2)C2OCOCC2OS(=O)(=O)c2ccc(C)cc2)cc1 (stereo not given) the growth was 106%.
With N#Cc1c(-c2ccc(Cl)cc2)nc(NCCO)[nH]c1=O the growth was 102%.
Work on Cc1cc(NC(=O)c2ccccc2)c(Cl)cc1N yielded a growth of 54.7%.
For CC(O)c1ncc(/C=C2\SC(=S)N(Cc3ccccc3)C2=O)s1 (stereo not given), the growth was 85.2%.
For O=C(Nc1ccc(Cl)c(Cl)c1)NS(=O)(=O)c1cnccc1Oc1ccc(F)cc1, the growth was 54%.
For O=c1ccc2ccc(OCCN3CCCCC3)cc2o1, the growth was -28% (active).
Work on COc1ccc(C2C=C(c3ccc(Cl)cc3)N=C3SC=CN32)c(Br)c1 (stereo not given) yielded a growth of 92.9%.
With CN1CCN(Cc2ccc(NC(=O)c3cncc(C#Cc4c(N)ncc5cc(F)ccc45)c3)cc2C(F)(F)F)CC1 the growth was -46.2% (active).
Cc1cc(C)nc(SC2=C(Nc3cc(Cl)ccc3O)C(=O)N(Cc3ccccc3)C2=O)n1 gave a growth of 85.3% [30 µM].
COC(=O)/C=C1/SC(=Nc2ccc(F)cc2)N(CCc2c[nH]c3ccc(O)cc23)C1=O was tested, and the growth was -8.07% (active).
With C=C(C)[C@@H]1CC[C@]2(COC(=O)c3cccnc3)CC[C@]3(C)[C@H](CC[C@@H]4[C@@]5(C)CCCN(C(=O)c6cccnc6)C(C)(C)[C@@H]5CC[C@]43C)[C@@H]12 the growth was 11.6%.
In the case of c1ccc(-c2n(Cc3ccc4ccccc4n3)c3ccccc3[n+]2Cc2ccc3ccccc3n2)cc1, the growth is reported as -54% (active).
For CCSc1nnc(Nc2ccc(C(C)C)cc2)s1, the growth was 48.8%.
With C=CCNc1nc(NN2C(=O)c3cccc4cccc(c34)C2=O)nc(-n2cnc3ccccc32)n1 the growth was 93.9%.
With c1ccc(CNc2ncnc3scc(-c4cccs4)c23)nc1 the growth was 58.2%.
